Compound activity (PubChem)
Nrf2 activator: qHTS of Nrf2 Activators; actives 0.31% (n = 410,000); AID 624171, 2012; AREc32 ARE-luciferase reporter (MCF7-derived line), luminescence, 24 h; Potency, µM (titrated, usually from 46.1 µM), for the others: at the highest dose activation, actives largely listed as activators; further: potency means the concentration at half of the fitted maximal effect; % of control where 0% means no effect; nearly all actives have a fitted effect of over 65% in size
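Nrf2 activation is followed as ARE-luciferase induction in the AREc32 line after one day of compound treatment; luminescence is read with Steady-Glo.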
D3 ag: qHTS of D3 Dopamine Receptor Agonist: qHTS; max activation, %; actives 0.58% (n = 410,000); D3R DiscoveRx beta-arrestin cells, luminescence, 90 min; D(3) dopamine receptor (Homo sapiens), P35462; in the data active means max activation above about 30%; further: 0% is about no effect
Target sequence (P35462 whole entry, looked up): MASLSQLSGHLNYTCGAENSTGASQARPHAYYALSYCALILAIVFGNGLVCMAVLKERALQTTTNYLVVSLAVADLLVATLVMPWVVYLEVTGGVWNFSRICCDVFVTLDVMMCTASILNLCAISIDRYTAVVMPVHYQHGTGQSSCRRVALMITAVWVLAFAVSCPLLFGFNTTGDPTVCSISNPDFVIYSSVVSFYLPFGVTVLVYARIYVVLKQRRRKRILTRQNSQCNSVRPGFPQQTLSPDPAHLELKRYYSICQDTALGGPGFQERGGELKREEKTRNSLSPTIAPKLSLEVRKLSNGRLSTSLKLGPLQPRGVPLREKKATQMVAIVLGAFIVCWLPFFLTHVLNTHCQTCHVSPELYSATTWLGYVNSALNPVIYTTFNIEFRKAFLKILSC
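Cells at 1500/well, incubated overnight, then treated with pinned compounds (dopamine as control) for 90 min at 37 degrees C. DiscoveRx reagent added for 30 - 60 minutes at room temperature; luminescence read.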
DRD3 antagonist: qHTS of D3 Dopamine Receptor Antagonist: qHTS; D(3) dopamine receptor (Homo sapiens), P35462; D3R cells, DiscoveRx beta-arrestin luminescence, antagonist mode; active compounds read low; actives 2.5% (n = 360,000); max response, negative = inhibition, %; AID 652054, 2013; in the data active means max response below about -50%; inconclusive means no clear call, values can overlap the other calls; further: on the % scale 0 is the no-effect control and ±100 the full control effect
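Cells plated overnight at 1500 cells/well, then exposed to library compounds with dopamine controls for 90 minutes at 37 degrees C. DiscoveRx reagent added for 30–60 minutes at room temperature; luminescence read, quantitative HTS format.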
Glioma ERSR ind: qHTS for Inducers of the Endoplasmic Reticulum Stress Response (ERSR) in Human Glioma: qHTS | U87-MG GRP78 promoter luciferase reporter, 16 h | Potency, µM, for inactives: top-dose activation, usual class: activators | actives 0.02% (n = 420,000) | AID 602332, 2012; further: potency means the concentration at half of the fitted maximal effect; series mostly up to about 76 µM; % of control where 0% means no effect; nearly all actives have a fitted effect of over 35% in size
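ERSR induction read as luciferase luminescence (Bright-Glo, 10 min at room temperature) in stably transfected human U87-MG glioma cells exposed to compounds for 16 h, using GRP78 as sensor.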
An asterisk follows results filed as active; ? = inconclusive; / = no result given. Hits are enriched below; roughly 3% of the tested compounds scored in any of these assays. Unless noted, the call rests on the fitted dose curve; in most records, active means well fitted curve in the direction sought with a large enough effect; inconclusive means small, poorly fitted or top-dose-only effect, or another doubt; inactive means no such curve, though single readings can be large; an effect the other way counts as inactive or inconclusive.

SMILES	Nrf2 activator	D3 ag	DRD3 antagonist	Glioma ERSR ind
COc1cccc(NC(=O)c2ccc(CN3CCc4ccccc4C3)cc2)c1	7.7%	-17.3	-101.7*	5.7%
Brc1cccc[n+]1CCCCCC[n+]1ccccc1Br	/	/	/	-3.9%
CCOc1ccccc1NC(=O)c1ccc(CN2CCc3ccccc3C2)cc1	-0.7%	-29.3	-70.2*	-3.4%
OC[C@@H](O)C(O)[C@H](O)[C@@H](O)CO (some centres not stated)	/	/	/	-1.4%
C=C1C(=O)O[C@@H]2C[C@@H](C)[C@@H]3C=CC(=O)[C@@]3(C)[C@@H](OC(C)=O)[C@H]12	-2.6%	-59.5	-84.1*	-11.9%
COc1cc(NC(=O)c2cc([N+](=O)[O-])ccc2NC(=O)CNC2CCCCC2C)cc(OC)c1 (configuration not stated)	2.3%	48.7*	17.4	-1.2%
Cc1ccc(C)c2c1NC(C(=O)O)C1CC=CC21 (configuration not stated)	/	/	/	-4.7%
COc1ccc(-n2cnnc2SCC(=O)Nc2cc(C(C)(C)C)nn2-c2ccccc2)cc1	0.0%	9.5	-55.7*	-1.1%
COc1ccc(C[C@H]2CN3C(=NC[C@@H]3Cc3ccccc3)N2CCNC(=O)CCC2CCCCC2)cc1	-2.8%	-31.9	-61.8*	-9.3%
O=C(NC1(C(F)(F)F)NC(=O)N(CC2CCCCC2)C1=O)c1ccco1 (configuration not stated)	-0.1%	-2.7	-51.1*	-3.3%
CC(=O)c1cc(CN2CCN(CCC(C)C)C(CCO)C2)cs1 (configuration not stated)	-0.5%	-11.8	1.9	-4.8%
Clc1ccc2nc(C3CCN(Cc4ccccc4)CC3)[nH]c2c1	3.6%	-31.7	-86.8*	-2.9%
Cc1cc2c(c(C)c1CCO[C@@H]1O[C@H](CO)[C@@H](O)[C@H](O)[C@H]1O)C(=O)[C@@H](C)[C@@H]2O	-5.1%	13.7	-28.0	-7.7%
CCN(CC)C(=O)NC1CC2CCCC(C1)N2Cc1ccccc1 (configuration not stated)	-0.7%	-11.0	-65.3*	-4.7%
CCN(Cc1ccccc1)c1ccc(/C=C/c2nccc3ccccc23)cc1	/	/	/	0.1%
COc1cc(=O)n2c(c1C(=O)NCc1ccco1)CCN(C(=O)c1cccnc1SC)CC2	/	/	/	0.4%
CC(C)CCn1nnnc1C(c1ccc(F)cc1)N1CCN(C(=O)c2ccco2)CC1 (configuration not stated)	-0.8%	0.5	-75.8*	-1.3%
COc1cccc2cc(C(=O)OCC(=O)N3CC(C)OC(C)C3)c(=O)oc12 (configuration not stated)	15.8µM*	5.4	-4.8	3.2%
Cn1c(SCC(=O)NNC(=O)Cc2ccccc2)nnc1-c1ccccc1	-0.6%	-1.6	3.4	-3.4%
Clc1cc(-c2ccccc2)nc(-c2ccccc2)n1	?	-18.6	?	-2.0%
Cc1ccc(NC(=O)CN2CCC(C(=O)c3ccc(F)cc3)CC2)cc1	-0.8%	-9.7	-68.6*	-5.2%
Cc1ccc(O)c(NC(=O)c2onc(C)c2Cl)c1	8.91µM*	0.9	5.8	4.0%
Cc1ccc(-c2noc(CCC(=O)NCCN3CCc4ccccc4C3)n2)cc1	4.8%	-14.9	-76.0*	5.5%
CCN(c1cccc(C(F)(F)F)c1)S(=O)(=O)c1ccc2c(c1)CCN2C(C)=O	0.4%	0.2	-61.8*	-3.8%
CC(C)OC(=O)n1c(=S)oc2ccccc21	1.8%	-2.1	13.1	-5.5%
CC1(C)[C@H]2CC[C@]1(C)[C@H](O)C2	/	-7.8	/	/
O=C(NC1CCCCC1)c1cccc2c1C(=O)c1ccc(N3CCC(Cc4ccccc4)CC3)cc1S2(=O)=O	-1.3%	5.9	12.0	-6.0%
Cc1ccc(Nc2nccc(N(C)c3ccc4c(C)n(C)nc4c3)n2)cc1S(N)(=O)=O	/	14.0	/	-3.1%
COc1ccccc1N1CCN(Cc2ccc(Br)o2)CC1	0.0%	-10.6	-81.0*	-2.6%
